Bioassay records as filed in PubChem BioAssay.
VDR inhibitor – Inhibitors of the vitamin D receptor (VDR): qHTS; Vitamin D3 receptor (Homo sapiens), P11473; VDR-SRC2-3 peptide fluorescence polarization, 2 h; Potency, µM, inactives show max response, negative = inhibition, most hits filed as inhibitors; actives 0.93% (n = 400,000); AID 504847, 2011; further: potency means the concentration at half of the fitted maximal effect; on the % scale 0 is the no-effect control and ±100 the full control effect
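Reagent solutions, kept cold and dark, are dispensed first; compounds are then pinned in at 23 nl, plates briefly spun, and incubated 2 h at ambient temperature. Inhibition of VDR–SRC2-3 peptide binding is read by fluorescence polarization.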
TexasRed fluor – Total Fluorescence Counterscreen for Inhibitors of the Interaction of Thyroid Hormone Receptor and Steroid Receptor Coregulator 2 | TRb/SRC2 Texas Red total fluorescence interference | Potency, µM (titrated, usually from 106 µM), for the others: at the top dose fluorescence change, negative = quenching | actives 0.29% (n = 280,000); active means well fitted curve in either direction with a large enough effect; inconclusive means small, poorly fitted or top-dose-only effect; further: potency means the concentration at half of the fitted maximal effect; on the % scale 0 is the no-effect control and ±100 the full control effect
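Human TRβ ligand-binding domain (0.6 uM) and Texas Red SRC2 peptide (20 nM) in Tris buffer with 1 uM T3 and 5% DMSO were incubated with pinned compound for 5 hr at ambient temperature. Total fluorescence was computed as S + 2P (555/632 nm).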
GCN5L2 inh – qHTS Assay for Inhibitors of GCN5L2; actives 0.21% (n = 390,000); AID 504327, 2011; Histone acetyltransferase KAT2A (Homo sapiens), Q92830; Potency, µM (series often up to 58.9 µM), for the others: top-dose activity change, negative = inhibition, actives largely listed as inhibitors; GCN5L2 HAT assay, ThioGlo1 CoA-SH fluorescence; further: potency means the concentration at half of the fitted maximal effect; on the % scale 0 is the no-effect control and ±100 the full control effect
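ThioGlo1-coupled HAT assay: 20nM GCN5L2, 70uM acetyl-CoA, 75uM H3(1-25) peptide, pH 7.5. Fluorescence read at 340/540nm at start and after 20 min at room temperature.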
TRb SRC2 PPI – qHTS for Inhibitors of the Interaction of Thyroid Hormone Receptor and Steroid Receptor Coregulator 2; TRbeta-SRC2 peptide binding, fluorescence polarization; receptor liganded with 1 µM T3; actives 0.065% (n = 280,000); Thyroid hormone receptor beta (Homo sapiens), P10828; Potency, µM (doses to about 106 µM), without a hit: at the highest dose activity change, negative = inhibition, hits mostly inhibitors;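 further: potency means the concentration at half of the fitted maximal effect; plate controls were bound peptide for no effect and peptide without receptor for full effect; nearly all actives have a fitted effect of over 50% in size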
Target sequence (P10828 whole entry, looked up): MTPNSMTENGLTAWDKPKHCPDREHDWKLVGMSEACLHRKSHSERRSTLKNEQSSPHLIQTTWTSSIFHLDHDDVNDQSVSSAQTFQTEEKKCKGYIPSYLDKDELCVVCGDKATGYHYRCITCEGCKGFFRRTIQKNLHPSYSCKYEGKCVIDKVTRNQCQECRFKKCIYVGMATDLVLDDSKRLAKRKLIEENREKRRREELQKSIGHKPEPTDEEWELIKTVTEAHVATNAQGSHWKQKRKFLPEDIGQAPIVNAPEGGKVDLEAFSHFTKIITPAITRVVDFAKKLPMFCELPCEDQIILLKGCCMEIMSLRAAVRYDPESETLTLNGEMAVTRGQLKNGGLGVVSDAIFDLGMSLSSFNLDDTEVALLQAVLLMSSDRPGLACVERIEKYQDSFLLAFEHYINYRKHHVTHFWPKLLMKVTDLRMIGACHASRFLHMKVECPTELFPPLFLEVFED
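Fluorescence polarization of 20 nM Texas Red SRC2 peptide (20-aa NR interaction domain) bound to 0.6 uM human TRb ligand-binding domain, with 1 uM T3, after 5 hr at ambient temperature; inhibition seen as decreased polarization.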
GoLoco inh red – qHTS Assay for Inhibitors of RGS12 GoLoco Motif Activity (Red Fluorophore) | Guanine nucleotide-binding protein G(i) subunit alpha-1 (Homo sapiens), P63096 | Gai1:RGS12 GoLoco peptide FP, rhodamine, 10 min | Potency, µM (series often up to 61.6 µM), for the others: top-dose activity, negative = inhibition, usual class: inhibitors | actives 0.44% (n = 230,000) | AID 880, 2007; active means well fitted inhibition curve with a large enough effect, not every such curve was filed as active; inactive means no such curve, though single readings can be large or run the other way; further: potency means the concentration at half of the fitted maximal effect; on the % scale 0 is the no-effect control and ±100 the full control effect; nearly all actives have a fitted effect of over 30% in size
Target sequence (P63096 whole entry, looked up): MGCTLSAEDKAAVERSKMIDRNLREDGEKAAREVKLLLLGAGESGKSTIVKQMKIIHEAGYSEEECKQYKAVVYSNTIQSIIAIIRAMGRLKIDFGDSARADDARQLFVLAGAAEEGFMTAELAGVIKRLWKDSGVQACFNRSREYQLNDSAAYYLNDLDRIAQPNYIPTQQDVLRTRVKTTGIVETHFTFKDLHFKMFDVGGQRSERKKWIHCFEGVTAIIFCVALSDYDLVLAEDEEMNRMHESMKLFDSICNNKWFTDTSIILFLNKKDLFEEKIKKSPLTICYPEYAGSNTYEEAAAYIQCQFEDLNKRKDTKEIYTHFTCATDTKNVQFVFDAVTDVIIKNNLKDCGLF
USP1 UbRho – Inhibitors of USP1/UAF1: Hit Validation in Primary Assay. Potency, µM (titrated, usually from 56.8 µM), without a hit: at the highest dose activity change, negative = inhibition, actives largely listed as inhibitors. shares compounds with VDR inhibitor. actives 50% (n = 50). Ub-Rhodamine cleavage, fluorescence kinetic read
VDR confirm – qHTS for Inhibitors of the vitamin D receptor (VDR): Hit Validation in Primary Screen; shares compounds with VDR inhibitor; VDR-coactivator inhibition assay, qHTS confirmation; Potency, µM, usual class: inhibitors; actives 89% (n = 840); AID 602199, 2012; further: potency means the concentration at half of the fitted maximal effect
VDR FP fluor – qHTS for Inhibitors of the vitamin D receptor (VDR): Hit Validation using a Fluorescein Assay; shares compounds with VDR inhibitor; VDR-coactivator binding, fluorescein fluorescence polarization; Potency, µM (top dose mostly 57.1 µM), for the others: at the top dose activity change, negative = inhibition, hits mostly inhibitors; actives 48% (n = 840); further: potency means the concentration at half of the fitted maximal effect
VDR bla reporter – qHTS for Inhibitors of the vitamin D receptor (VDR): Hit Validation using a Beta-Lactamase Assay | shares compounds with VDR inhibitor | VDR beta-lactamase reporter cells, FRET ratio; cells co-treated with VDR agonist LG190178 | Potency, µM (top dose mostly 46.1 µM), inactives show top-dose activity change, negative = inhibition, most hits filed as inhibitors | actives 23% (n = 840); further: potency means the concentration at half of the fitted maximal effect; on the % scale 0 is the no-effect control and ±100 the full control effect
VDR cytotox – qHTS for Inhibitors of the vitamin D receptor (VDR): Hit Validation using a Cytotoxicity Assay. shares compounds with VDR inhibitor. cytotoxicity counter-screen, cell viability, qHTS. Potency, µM (doses to about 48.3 µM), without a hit: top-dose activity change, negative = cytotoxicity, actives largely listed as cytotoxic. actives 18% (n = 840);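 further: potency means the concentration at half of the fitted maximal effect; plate controls were DMSO for no effect and high-concentration cycloheximide for full effect; nearly all actives have a fitted effect of over 75% in size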
* hit, by the source's call; ? = inconclusive; / = no result given; [ ] = dose if it differs, or a comment. This is a sample that favours compounds with a hit; in the whole collection about 1.2% have one here. Unless noted, the call rests on the fitted dose curve; in most records, active means well fitted curve in the direction sought with a large enough effect; inconclusive means small, poorly fitted or top-dose-only effect, or another doubt; inactive means no such curve, though single readings can be large; an effect the other way counts as inactive or inconclusive.

SMILES	VDR inhibitor	TexasRed fluor	GCN5L2 inh	TRb SRC2 PPI	GoLoco inh red	VDR confirm	VDR FP fluor	VDR bla reporter	VDR cytotox	others
CCC(Cl)CC(Cl)C(Cl)C(Cl)C(Cl)C(C)Cl (configuration not stated)	/	0.1%	/	-17.0%	-2.2%	/	/	/	/
CCOC(=O)c1c(-c2ccccc2)csc1NC(=O)c1cc(-c2cccc(OC)c2)on1	79.4µM*	7.5%	-13.2%	-5.2%	/	22.4*	15.8µM*	-15.8%	-2.7%
CNc1nc(=O)n(C2CCCCC2)c(=O)n1C	/	-1.1%[201 µM]	/	1.6%[201 µM]	/	/	/	/	/
Cn1cnc([N+](=O)[O-])c1S(=O)(=O)c1cccc(Cl)c1	44.7µM*	4.8%	1.0%	1.8%	5.5%	?	25.1µM*	?	10µM*
Cc1cc(O)c(C)c2sc(N)nc12	5.8%	-0.7%	39.2%	-1.5%	/	/	/	/	/
CC(=O)Oc1cccc(/C=c2\sc3nc(-c4ccco4)nn3c2=O)c1	?	-4.0%	-2.1%	-0.1%	41.0%	11.2*	?	0.0%	18.3%
COc1ccc(OC)c(-c2nnc3n2N=C(c2c(OC)cccc2OC)CS3)c1	/	-2.6%	/	1.1%	/	/	/	/	/
COc1ccc(Cl)cc1NC(=O)CCS(=O)(=O)c1nc(-c2cccs2)cc(C(F)(F)F)n1	20µM*	-1.8%	-6.3%	-2.7%	/	5.01*	3.55µM*	18.4µM*	?
COc1ccc(/C=C2/C(=O)N(c3ccccc3)N=C2C)cc1Br	50.1µM*	/	-6.1%	/	/	9.47*	?	20.2%	4.4%
O=C1ON=C(c2ccccc2)/C1=C/c1ccc(O)cc1	35.5µM*	/	-29.4%	/	/	10.6*	?	?	?
C[C@@H]1NCC[C@H](CC(=O)O)[C@H]1CC(=O)O	/	/	/	/	3.7%[14.2 µM]	/	/	/	/
O=S(c1ccc(Cl)cc1)c1cc(Cl)c(Cl)cc1Cl (configuration not stated)	/	1.8%[201 µM]	/	-1.8%[201 µM]	/	/	/	/	/
CCCNC(=O)OC[C@@H]1O[C@H](CCO/N=C(\C)CCN2CCc3nc(CC)c(CC)cc3C2)C=C[C@@H]1Oc1ccc(OC)cc1	/	-5.0%[11.2 µM]	/	-3.1%[11.2 µM]	/	/	/	/	/
CN1CCN(C(=S)C(=O)Nc2ccc(Br)cc2)CC1	?	-0.2%	-0.2%	-6.9%	-5.7%	3.98*	3.55µM*	-3.1%	-15.1%
C=CCN1c2ccccc2[C@]23C[C@@H](C(=O)OC)N(C(=O)COCc4ccccc4)C2=NC(C(=O)OC)=C(C(=O)OC)[C@H]13	/	-2.4%[11.2 µM]	/	7.5%[11.2 µM]	1.2%[14.2 µM]	/	/	/	/
COc1cc(/C=C/C(=O)Nc2nnc(CC(C)(C)C)s2)cc(OC)c1OC	79.4µM*	-1.3%	-15.7%	3.6%	-7.8%	21.2*	14.1µM*	25.9%	10.9%
Cc1ccc(C2=NOC(=O)/C2=C\c2ccccc2)cc1	31.6µM*	/	/	/	/	7.52*	?	-0.2%	29.7%
C/C(=C\c1ccc(C(=O)O)cc1)c1ccc2c(c1)C(C)(C)CCC2(C)C	-1.1%	-0.9%	-18.9%	2.7%	6.7%	/	/	/	/	USP1 UbRho=?
O=C(Nc1ccc(F)cc1)c1nc(S(=O)(=O)Cc2ccccc2)ncc1Cl	?	/	-2.6%	/	/	3.55*	2.82µM*	3.26µM*	18.9µM*
CCN(c1ccccc1)S(=O)(=O)c1ccc(NC(=O)c2nc(S(C)(=O)=O)ncc2Cl)cc1	39.8µM*	1.78µM*[quencher]	-7.5%	-8.7%	/	13.4*	?	?	16.4µM*
Clc1nc2ccccc2nc1Cl	/	-1.7%	/	-2.4%	-2.6%	/	/	/	/
N#Cc1ccccc1NC1=CC(=O)CCC1	-4.1%	-0.1%	-0.9%	-14.1%	2.5%	/	/	/	/
CN(C)CCn1c(CO)nc2c1c(=O)n(C)c(=O)n2C	/	/	/	/	4.9%[14.2 µM]	/	/	/	/
CCCC(=O)Nc1c(I)cc(I)c(C[C@H](CC)C(=O)O)c1I	-25.3%	/	1.0%	/	/	/	/	/	/
N#CC1=C(N)C(C#N)(C#N)C(c2cccnc2)C2CC(c3ccccc3)CC=C12 (configuration not stated)	25.1µM*	0.8%	-5.5%	-15.3%	5.9%	?	8.91µM*	?	-16.1%
SMILES	VDR inhibitor	TexasRed fluor	GCN5L2 inh	TRb SRC2 PPI	GoLoco inh red	VDR confirm	VDR FP fluor	VDR bla reporter	VDR cytotox	others
N#CC(C(=O)Nc1ccccc1)=C1Nc2ccccc2N1	0.6%	-12.0%	0.1%	-2.2%	9.0%	/	/	/	/
O=S(=O)(c1ccc(F)cc1)N1CCN(c2nc(-c3cccs3)nc3cc(Cl)ccc23)CC1	-19.8%	/	/	/	/	/	/	/	/
Nc1nc(-c2cccc(F)c2)cs1	35.5µM*	0.8%	-5.8%	-5.1%	13.7%	23.8*	?	12.1%	7.0%
COc1ccccc1NCC(=O)c1ccc(C)c(C)c1	-8.5%	/	-7.6%	/	/	/	/	/	/
N#Cc1ccc(CN2CCCC3(CCN(C(=O)c4cnccn4)CC3)C2)cc1	-13.8%	/	-1.1%	/	7.0%	/	/	/	/
Cc1nnc(NC(=O)c2nc(S(=O)(=O)Cc3ccccc3)ncc2Cl)s1	?	0.0%	-8.8%	-10.0%	/	15.8*	12.6µM*	2.31µM*	4.23µM*
Cc1ccc(NC(=O)c2nc(S(=O)(=O)Cc3ccccc3)ncc2Cl)cc1	25.1µM*	/	-4.9%	/	/	18.9*	?	?	?
CCN(CC)c1ccc(NC(=O)c2ccccc2)cc1S(=O)(=O)Nc1ccccc1OC	?	0.2%	-29.9%	-5.5%	6.8%	3.16*	3.16µM*	1.0%	-11.2%
Cc1ccc2c(c1)C(=O)C(=O)N2Cc1ccc(Br)cc1	22.4µM*	/	-3.7%	/	/	8.44*	?	-21.2%	?
